Hit rate of the full screen: of about 69,000 compounds, about 8,600 (12%) showed an effect of 50% or more. This excerpt belongs to a sample that is enriched for strong results.
Test system: Plasmodium berghei
Assay: Screen against P. berghei liver stage (PbLuc), transformed with Luciferase, at 10uM
Format: functional, HepG2
Details: tested at 10 uM

Compound	INHIBITION [%]
CCOC(=O)N1CCN(C(=O)c2ccc3ccn(C)c3c2)CC1	38.5
O=C(c1cc(C2CC2)on1)N1CCC(Oc2ncccc2Br)CC1	44.2
CC(C)c1ncc(CN2CCC(c3n[nH]cc3C(=O)N(C)C)C2)cn1 (configuration not stated)	10.9
COc1cccc(CC(=O)N2Cc3nccn3CC(CN(C)C)C2)c1 (configuration not stated)	40.8
COCc1cc(O)nc(C2CCCN(Cc3cccc(OC)c3)C2)n1 (configuration not stated)	57.5
O=C(NC1CCC1)c1cccc(S(=O)(=O)NCc2nc(C3CC3)no2)c1	-9.2
Cn1ccnc1CN1CCC2(CC1)CCN(c1cncnc1)C2=O	8.93
CN(C)C(=O)CN1CC[C@H]2CN(C3CCOCC3)C[C@@H]2C1=O	30.9
COc1ncccc1C(=O)N1CC[C@H]2C[C@@H](C)O[C@@H]2C1	-40.3
COc1ccc(-n2nnc(C(N)=O)n2)cc1	-8.07
Cc1ccc(NC2CCN(C(=O)c3cncnc3C)CC2)nn1	-17.22
CCc1nc(C)c(C(=O)N2CCCC(c3noc(C)n3)C2)s1 (configuration not stated)	45.4
CC(C)C(C)(C#N)NC(=O)CN1CCCN(Cc2ccccc2F)CC1 (configuration not stated)	82.4
N#CCC(=O)NCc1nnc2n1CCN(Cc1cccs1)C2	0.164
Cc1cnc(C(=O)N2C[C@H](N3CCOCC3)[C@@H]3OCCC[C@@H]32)cn1	45.7
CC(C)C[C@H]1CN(c2nc3c(cc2C(N)=O)CCC3)CC[C@@]1(C)O	-22.5
CC(C)n1ncc2c1NC(=O)CC2c1ccccc1Cl (configuration not stated)	9.32
O=C(NC1CC1)N1CCOCC2(CCN(Cc3cccs3)C2)C1 (configuration not stated)	-0.371
CCC(=O)NCc1cc(Br)c(OC)c(OC)c1	-4.74
CN1CCOC(CNCc2c(Cl)nc3ccccn23)C1 (configuration not stated)	-2.43
CC1=CC[C@@H]2CN(C(=O)c3ccc(-c4cc[nH]n4)cc3)C[C@@H]2C1	-37.1
O=C1CC2(CCCC2)CN1CCOc1ccc(F)cc1	-144

Compound	INHIBITION [%]
COCCN1C[C@@H]2[C@@H](OC)CCN(Cc3ccco3)[C@@H]2C1	22.2
O=C(NCc1ccccn1)[C@@]12CCO[C@@H]1CCN(Cc1ccccn1)C2	51.2
Cc1cc(C)n(CC2CN(CC(=O)NC3CCCC3)CCO2)n1 (configuration not stated)	0.706
Cc1ccc(C(=O)N2CC(c3cccnc3)C2)cc1N1CCNC1=O	56.7
c1ccc2c(c1)C(NC1CCCC1)CC21CCNCC1 (configuration not stated)	71.1
O=C(CCN1C(=O)CCC1=O)Nc1ccc(Oc2ccc(Cl)cc2)nc1	51.1
O=C(CCc1ccccc1F)NC1CCCN(c2ccccn2)C1 (configuration not stated)	-40.55
Cc1ncc(CN2CCN(c3ccc4nncn4n3)C(C)C2)s1 (configuration not stated)	8.64
COc1ccc(Oc2cncc(C3CCCN3C(C)=O)n2)cc1 (configuration not stated)	-3.98
CCN1C[C@@H]2CN(C(=O)C3CC=CC3)C[C@@H]2C1=O	15.7
CS(=O)(=O)NCC1CCCN(C(=O)CCCc2ccccc2)C1 (configuration not stated)	-0.18
CCC(Nc1nc(C(C)C)nc2c1cnn2C)c1ccncc1 (configuration not stated)	48
CNc1cncc(C2CCCN2S(=O)(=O)c2cccc(F)c2)n1 (configuration not stated)	14.7
COCCN1CCN(S(=O)(=O)C2CC2)Cc2ccc(C)nc21	0.804
O=C(c1csc(-c2ccc(C(F)(F)F)cc2)n1)N1CCCNCC1	62.1
N#Cc1cccnc1OC1CCN(S(=O)(=O)c2ccc(Br)cc2)CC1	50.4
CCCn1nccc1-c1cc(C2CCN(C(C)=O)CC2)ccn1	12.3
O=C(CCC1CCN(Cc2ncc[nH]2)CC1)Nc1ccccc1Cl	38.5
Cc1ccccc1C(N)c1ccncc1 (configuration not stated)	-1.38
O=S(=O)(c1cccc(Cl)c1)N1C[C@@H]2CCN[C@@H]2C1	-14.7
Cc1nc(Nc2ccccn2)cc(C2CCCN2C2CCOCC2)n1 (configuration not stated)	20.8
CCCc1cc(N2CCC(NCCc3ccc(O)cc3)CC2)nc(C)n1	30.3

Compound	INHIBITION [%]
CC(C)NC(=O)N1CCN(S(C)(=O)=O)CC2(CNC(=O)C2)C1 (configuration not stated)	-3.52
O=C(Nc1ccc(Cl)cn1)c1cncc(C2CCNCC2)n1	-10.4
CCC(NC(=O)c1cc(CC(C)C)nn1C)c1ccnn1C (configuration not stated)	-18.2
Cc1nc2c(s1)C(N(C)C(=O)NCCCC(C)(C)CO)CCC2 (configuration not stated)	3.67
Cc1c[nH]nc1C1CCCN(C(=O)Cn2cccn2)C1 (configuration not stated)	2.71
Cc1ccc(C(=O)N2CCCC(c3nncn3C)C2)c(C)c1 (configuration not stated)	45.1
Cn1cc(C2COC3(CCN(C(=O)c4ccccn4)CC3)C2)cn1 (configuration not stated)	42.7
CN(C)C(=O)c1cccc(C[S+]([O-])CC(=O)NC2CCCC2)c1 (configuration not stated)	54.4
Cc1oncc1C(=O)N1CC[C@H]2[C@H](C[C@@H](CN(C)C)N2CC2CC2)C1	33.5
COc1ccc(CN2CCn3c(CNS(C)(=O)=O)nnc3C2)cc1	13.1
CCSCc1cccc(NC2CCN(C)C2=O)c1 (configuration not stated)	52.5
Cc1ncsc1CN(Cc1ccccc1)Cc1ccncc1	12.1
Cc1ccc(-c2cc(CNC(=O)N3CCCN(C)CC3)on2)cc1	35.9
O=C(CCCc1ccc(Cl)cc1)N1CCC(c2nnc[nH]2)CC1	20.9
O=C(CC1CC1)N1C[C@@H]2CN(c3ccccc3)C(=O)[C@@H]2C1	-15.9
O=C(O)[C@]12CCCN(CC3CCOC3)C[C@H]1CN(c1ncccn1)C2 (some centres not stated)	53.9
CCOCc1ccccc1NC(=O)NC1CCN(C2CCCC2)C1 (configuration not stated)	58.6
COCCCNC(=O)c1c(-n2cnnn2)sc2c1CCC2	30.8
CCc1nnc2n1CCN(C(=O)c1cc(C)n(-c3ccccc3)c1C)C2	5.9
Cc1cccc(S(=O)(=O)NC(=O)CCc2cscn2)c1	18.6
Cc1cc2n(n1)CC(CNC1CCN(Cc3ccccc3C)CC1)CN2 (configuration not stated)	16.6
Cc1ncnc2c1CCN(C(=O)c1ccncc1)CC2	19.5

Compound	INHIBITION [%]
CCc1nc2n(n1)CC(NCc1noc(-c3ccc(C)cc3)n1)CC2 (configuration not stated)	31.9
c1nc(NCC2(N3CCOCC3)CCSC2)c2sccc2n1 (configuration not stated)	91.1
CC(Oc1ccccc1)C(=O)N1CCCN(Cc2cscn2)CC1 (configuration not stated)	27.25
O=C1CC[C@H]2[C@H](CCN2c2ncc(F)cn2)N1c1cccnc1	0.542
CC1CCCN(C(=O)c2ccc(-c3ccco3)o2)C1 (configuration not stated)	-22.2
CC(C)COC[C@H]1CC[C@H]2[C@H](CCN2C(=O)c2ccncc2F)O1	53
Cc1c(NC(=O)c2noc3c2CCCC3)cnn1C	10
Cc1cc2nc(C(C)C)cc(N(C)CC3CCCN(CCO)C3)n2n1 (configuration not stated)	58.5
Cc1ncccc1C(=O)Nc1cccc(Cn2ccccc2=O)c1	38.5
CCN1CCN(C(=O)Cn2ncc3c2c(C)nn3C(C)C)CC1	15.9
CCCC(=O)NC1CCCN(c2nc3ccccc3cc2CO)C1 (configuration not stated)	7.19
CN(C)c1cccc(C2CCN(C3COCC3O)CC2)n1 (configuration not stated)	26.7
COc1ccc2cc(CN(C)CCc3cn[nH]c3)c(=O)[nH]c2c1	36.5
CCn1cc(NC(=O)C2CCN(Cc3noc(C4CC4)n3)CC2)cn1	18.2
NC(=O)c1ccc(C2CCCNC2)nc1 (configuration not stated)	26.8
Cc1n[nH]c(C)c1Sc1ccccc1NC(=O)N1CCCC(C(N)=O)C1 (configuration not stated)	-24
Nc1nccc(N2CCNC(C(=O)NCc3ccccn3)C2)n1 (configuration not stated)	52.6
OC(CN1CCOCC1)c1ccc(Br)cc1 (configuration not stated)	1.56
CN(C)CCN1CCN(C)C2(CCN(c3nccs3)CC2)C1=O	17.2
c1coc(-c2[nH]c3ncccc3c2CN2CCCOCC2)c1	50.1
N#Cc1cccc(C(=O)N2CCC(Nc3cccnn3)CC2)c1	15.5
Cc1nccn1CCCC(=O)N1CCC(N(C)c2cccnn2)CC1	12.7

Compound	INHIBITION [%]
Cc1ncc(CNCC(=O)NC2CCCCC2)n1-c1ccccc1	65
c1cnnc(N2CCCC(NCc3cccc4c3OCCO4)C2)c1 (configuration not stated)	-12.2
C[C@@H]1CN(C(=O)Cc2ccsc2)C[C@]12CCN(CCN(C)C)C2=O	26
CC(C)(C)OCC1CN(Cc2cccs2)S(=O)(=O)c2cnccc2O1 (configuration not stated)	10.9
CN(C)Cc1nc(C(=O)N2CCCC(COc3ccc(F)cc3)C2)cs1 (configuration not stated)	15.7
COCC1CC2(CCN(Cc3ccco3)CC2)CN1C(C)C (configuration not stated)	14.6
CCCC1COCCN1Cc1ccc(NC(C)=O)cc1 (configuration not stated)	-30
Cc1ccc(N2CCO[C@H]3[C@H](OCC(=O)N4CCCC4)CC[C@@H]32)cc1	-2.03
c1csc(CN2CCC3(CC2)CCN(CC2CC2)CC3)n1	23.3
COC[C@H]1CNC(=O)[C@@H]2CCN(Cc3ccc(F)cc3)CC[C@H]12	34.4
Cc1cccc(-c2nnc(C(C)NCCn3cc(C)cn3)o2)c1 (configuration not stated)	17.9
Cc1noc(C)c1CCC(=O)N1CCOCC1CCc1cnccn1 (configuration not stated)	25.8
Nc1nc(CCC(=O)N2C[C@H](c3ccccc3)[C@@H](N)C2)cs1	51
CN(C)c1nc(N)nc(CN2CCC(c3ccccc3)CC2)n1	67.8
Cc1ccccc1CN(C)C(=O)Cn1nc(-c2ccc(F)cc2)oc1=O	56.5
Cc1nc(CN(C)c2nc3c(cnn3C(C)(C)C)c(=O)[nH]2)cs1	36.2
CN(Cc1nccn1CC(F)(F)F)C(=O)c1ccc(F)c(F)c1	-17.4
CCNC(=O)N(C)CCCc1n[nH]c(N)c1C#N	40.9
c1ccc(Cc2cccc(C3CCCN3C3CCOCC3)n2)cc1 (configuration not stated)	32.921

— ChEMBL document CHEMBL4513216, “Probing the Open Global Health Chemical Diversity Library for Multistage-Active Starting Points for Next-Generation Antimalarials” (ACS Infect Dis, 2020)
